# Source: the supplement of paper PMC10849652
# Of roughly 7,900 targets only a part is listed; those with a hit were picked by preference. About 0.6% of all pairs of compound and target were hits. Values without a mark were called inactive.
# Compound: CNC(=O)C1=CC=CC=C1NC2=NC(=NC=C2Cl)NC3=C(C=C(C=C3)N4CCOCC4)OC
# Assay: log2 fold change, soluble protein after heating vs DMSO (PISA); higher = thermal stabilisation; K562 cells, 10 uM, 30 min; active = over 0.2 and 3.5 SD of the protein, either way, in both replicates (recomputed)
# Procedure, shortened: (§1)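 Quantification of soluble protein used TMTpro 16plex LC-MS/MS, with channel sums equalised. Samples were the supernatant after 21,000xg for 90 min of pooled aliquots from K562 cells (2×10^6 cells/mL) treated with 10 μM compound for 30 min, heated for 3 min over 48°C-58°C, and extracted in PBS with 0.5% NP-40 at 4°C. Values, from duplicates, describe thermal stability against control samples on a log2 fold-change scale.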
# Chain of UniProt Q14849 (Q14849 whole entry, looked up): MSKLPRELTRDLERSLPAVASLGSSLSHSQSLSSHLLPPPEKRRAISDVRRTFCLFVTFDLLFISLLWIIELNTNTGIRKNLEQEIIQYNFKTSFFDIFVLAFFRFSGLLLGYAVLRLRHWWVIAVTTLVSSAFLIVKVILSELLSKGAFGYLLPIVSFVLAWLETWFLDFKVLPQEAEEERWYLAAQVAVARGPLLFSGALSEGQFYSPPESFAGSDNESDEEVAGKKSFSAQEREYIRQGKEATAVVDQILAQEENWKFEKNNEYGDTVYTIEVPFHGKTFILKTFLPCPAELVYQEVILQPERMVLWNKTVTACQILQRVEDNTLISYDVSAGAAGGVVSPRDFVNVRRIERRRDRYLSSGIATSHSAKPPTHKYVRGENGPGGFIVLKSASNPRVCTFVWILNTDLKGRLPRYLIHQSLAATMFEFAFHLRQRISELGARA
# Chain of UniProt P78383 (P78383 whole entry, looked up): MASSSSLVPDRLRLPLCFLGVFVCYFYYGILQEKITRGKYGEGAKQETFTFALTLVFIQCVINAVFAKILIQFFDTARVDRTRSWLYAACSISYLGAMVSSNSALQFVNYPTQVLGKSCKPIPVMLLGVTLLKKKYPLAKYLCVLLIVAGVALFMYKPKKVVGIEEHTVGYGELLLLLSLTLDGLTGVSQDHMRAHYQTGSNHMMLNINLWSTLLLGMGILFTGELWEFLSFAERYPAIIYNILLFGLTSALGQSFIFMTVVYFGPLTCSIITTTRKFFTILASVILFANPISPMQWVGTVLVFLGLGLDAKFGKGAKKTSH
# Chain of UniProt P23497 (P23497 whole entry, looked up): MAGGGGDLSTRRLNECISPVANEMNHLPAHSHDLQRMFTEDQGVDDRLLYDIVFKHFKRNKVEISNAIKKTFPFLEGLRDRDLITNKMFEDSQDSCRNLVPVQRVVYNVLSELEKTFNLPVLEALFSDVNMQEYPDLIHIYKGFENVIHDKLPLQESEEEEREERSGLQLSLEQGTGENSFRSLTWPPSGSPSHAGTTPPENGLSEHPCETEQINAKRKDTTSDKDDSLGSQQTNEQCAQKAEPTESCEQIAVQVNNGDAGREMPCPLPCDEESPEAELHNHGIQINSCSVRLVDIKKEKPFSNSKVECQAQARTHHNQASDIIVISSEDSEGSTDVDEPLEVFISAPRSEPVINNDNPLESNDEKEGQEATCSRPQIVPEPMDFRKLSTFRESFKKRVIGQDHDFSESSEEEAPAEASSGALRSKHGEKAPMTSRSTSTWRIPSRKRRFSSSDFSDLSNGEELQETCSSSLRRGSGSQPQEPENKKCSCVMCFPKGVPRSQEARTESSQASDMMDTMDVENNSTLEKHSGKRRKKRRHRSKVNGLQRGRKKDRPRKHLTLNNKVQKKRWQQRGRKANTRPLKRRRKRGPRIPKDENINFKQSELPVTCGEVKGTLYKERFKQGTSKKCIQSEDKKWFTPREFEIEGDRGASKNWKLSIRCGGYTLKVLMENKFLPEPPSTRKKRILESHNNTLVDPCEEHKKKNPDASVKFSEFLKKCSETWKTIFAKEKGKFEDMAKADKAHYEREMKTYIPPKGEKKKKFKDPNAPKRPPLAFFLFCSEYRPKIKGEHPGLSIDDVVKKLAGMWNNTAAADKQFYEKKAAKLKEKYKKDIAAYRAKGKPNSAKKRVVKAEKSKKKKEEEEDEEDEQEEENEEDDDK
# Chain of UniProt Q6PCB7 (Q6PCB7 whole entry, looked up): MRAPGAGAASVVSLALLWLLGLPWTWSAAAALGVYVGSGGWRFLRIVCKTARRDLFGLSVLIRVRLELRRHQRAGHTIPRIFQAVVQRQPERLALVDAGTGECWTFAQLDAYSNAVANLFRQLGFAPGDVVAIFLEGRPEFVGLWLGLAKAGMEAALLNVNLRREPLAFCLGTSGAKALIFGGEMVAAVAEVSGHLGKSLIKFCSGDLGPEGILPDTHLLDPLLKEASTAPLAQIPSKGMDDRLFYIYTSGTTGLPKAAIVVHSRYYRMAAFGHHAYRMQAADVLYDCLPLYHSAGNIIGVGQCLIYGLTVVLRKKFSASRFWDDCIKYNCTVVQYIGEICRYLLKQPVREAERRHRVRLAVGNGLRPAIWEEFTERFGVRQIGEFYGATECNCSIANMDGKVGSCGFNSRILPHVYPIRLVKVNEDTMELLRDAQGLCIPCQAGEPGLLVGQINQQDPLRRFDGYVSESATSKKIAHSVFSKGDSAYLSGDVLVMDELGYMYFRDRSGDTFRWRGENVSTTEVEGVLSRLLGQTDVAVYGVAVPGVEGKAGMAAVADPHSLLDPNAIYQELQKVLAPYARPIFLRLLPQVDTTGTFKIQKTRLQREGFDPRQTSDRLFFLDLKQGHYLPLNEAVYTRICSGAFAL
# Chain of UniProt Q6YHU6 (Q6YHU6 whole entry, looked up): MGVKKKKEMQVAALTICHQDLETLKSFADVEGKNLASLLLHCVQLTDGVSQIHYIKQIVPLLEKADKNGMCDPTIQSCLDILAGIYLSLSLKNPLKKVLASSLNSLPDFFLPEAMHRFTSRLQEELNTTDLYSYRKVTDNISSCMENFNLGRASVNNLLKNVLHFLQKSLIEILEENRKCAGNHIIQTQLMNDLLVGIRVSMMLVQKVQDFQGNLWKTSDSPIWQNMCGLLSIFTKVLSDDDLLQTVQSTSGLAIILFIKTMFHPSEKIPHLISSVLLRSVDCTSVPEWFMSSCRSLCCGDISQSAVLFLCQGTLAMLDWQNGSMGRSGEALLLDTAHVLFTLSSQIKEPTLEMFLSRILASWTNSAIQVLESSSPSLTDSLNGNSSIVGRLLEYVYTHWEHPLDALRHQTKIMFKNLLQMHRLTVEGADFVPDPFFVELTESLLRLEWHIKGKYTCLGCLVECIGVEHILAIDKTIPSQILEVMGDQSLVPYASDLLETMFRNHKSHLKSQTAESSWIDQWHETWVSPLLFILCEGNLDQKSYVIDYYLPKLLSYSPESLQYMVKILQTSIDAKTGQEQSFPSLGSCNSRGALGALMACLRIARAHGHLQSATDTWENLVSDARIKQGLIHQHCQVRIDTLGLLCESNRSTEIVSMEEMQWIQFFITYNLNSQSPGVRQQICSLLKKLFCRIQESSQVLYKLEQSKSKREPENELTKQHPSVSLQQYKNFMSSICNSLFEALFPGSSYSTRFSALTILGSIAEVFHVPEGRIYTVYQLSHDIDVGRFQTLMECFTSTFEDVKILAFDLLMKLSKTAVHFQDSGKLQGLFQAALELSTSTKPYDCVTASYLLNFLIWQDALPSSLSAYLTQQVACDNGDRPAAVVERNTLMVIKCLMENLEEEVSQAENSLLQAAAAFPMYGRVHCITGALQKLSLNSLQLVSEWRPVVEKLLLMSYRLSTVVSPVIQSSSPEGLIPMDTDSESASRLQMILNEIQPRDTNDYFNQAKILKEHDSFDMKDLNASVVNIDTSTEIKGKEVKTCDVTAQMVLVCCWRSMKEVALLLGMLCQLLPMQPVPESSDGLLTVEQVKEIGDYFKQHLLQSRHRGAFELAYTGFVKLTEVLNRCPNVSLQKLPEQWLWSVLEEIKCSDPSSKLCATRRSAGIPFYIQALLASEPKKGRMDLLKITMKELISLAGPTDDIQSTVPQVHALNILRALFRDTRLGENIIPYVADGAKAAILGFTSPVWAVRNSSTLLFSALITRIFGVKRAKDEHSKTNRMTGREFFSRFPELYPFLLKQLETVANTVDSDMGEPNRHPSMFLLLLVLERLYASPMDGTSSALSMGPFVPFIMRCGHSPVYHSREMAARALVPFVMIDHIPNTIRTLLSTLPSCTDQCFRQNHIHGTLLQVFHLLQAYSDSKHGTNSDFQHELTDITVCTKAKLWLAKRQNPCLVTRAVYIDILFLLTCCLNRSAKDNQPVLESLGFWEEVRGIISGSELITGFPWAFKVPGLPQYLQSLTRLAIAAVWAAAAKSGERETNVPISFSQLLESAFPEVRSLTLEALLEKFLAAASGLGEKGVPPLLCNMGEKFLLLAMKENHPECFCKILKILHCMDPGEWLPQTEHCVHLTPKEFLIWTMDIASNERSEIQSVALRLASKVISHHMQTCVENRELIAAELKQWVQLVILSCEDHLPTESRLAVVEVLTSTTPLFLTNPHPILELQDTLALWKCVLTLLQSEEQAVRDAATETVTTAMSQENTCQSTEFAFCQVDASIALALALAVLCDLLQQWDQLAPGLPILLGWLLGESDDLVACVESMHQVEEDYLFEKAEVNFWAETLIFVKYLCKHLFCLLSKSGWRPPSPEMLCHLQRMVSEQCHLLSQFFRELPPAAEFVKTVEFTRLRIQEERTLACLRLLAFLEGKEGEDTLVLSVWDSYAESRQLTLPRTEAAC
# Chain of UniProt Q92844 (Q92844 whole entry, looked up): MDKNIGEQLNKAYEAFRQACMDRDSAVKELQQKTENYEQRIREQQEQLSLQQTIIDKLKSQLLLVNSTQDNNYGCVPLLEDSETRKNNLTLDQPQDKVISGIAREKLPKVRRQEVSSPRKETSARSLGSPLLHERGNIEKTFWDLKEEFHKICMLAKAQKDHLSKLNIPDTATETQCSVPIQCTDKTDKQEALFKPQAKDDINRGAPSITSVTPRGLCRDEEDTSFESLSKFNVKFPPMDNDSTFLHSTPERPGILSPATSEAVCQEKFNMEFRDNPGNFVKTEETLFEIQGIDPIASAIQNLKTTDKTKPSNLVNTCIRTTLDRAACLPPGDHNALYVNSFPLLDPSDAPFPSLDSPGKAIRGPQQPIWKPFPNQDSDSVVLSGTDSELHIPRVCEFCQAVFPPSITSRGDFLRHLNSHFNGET
# Chain of UniProt Q15005 (Q15005 whole entry, looked up): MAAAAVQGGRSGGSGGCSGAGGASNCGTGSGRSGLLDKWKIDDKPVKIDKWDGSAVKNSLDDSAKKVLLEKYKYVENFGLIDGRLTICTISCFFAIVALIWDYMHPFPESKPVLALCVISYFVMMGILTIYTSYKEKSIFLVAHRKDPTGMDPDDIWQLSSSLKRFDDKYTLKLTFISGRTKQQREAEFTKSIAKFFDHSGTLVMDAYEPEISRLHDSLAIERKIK
# Chain of UniProt Q9Y5J6 (Q9Y5J6 whole entry, looked up): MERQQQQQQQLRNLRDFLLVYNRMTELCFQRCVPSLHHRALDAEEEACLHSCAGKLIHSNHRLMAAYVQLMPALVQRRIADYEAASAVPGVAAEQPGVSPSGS
row,Target,log2 fold change
1,SLC44A2 isoform 2 (UniProt Q8IWA5),-0.055
2,STK38L (UniProt Q9Y2H1),0.002
3,SLC35F6 (UniProt Q8N357),-0.025
4,SLC27A1 (UniProt Q6PCB7),-0.011
5,SRSF6 (UniProt Q13247),-0.331
6,TATDN2 (UniProt Q93075),-0.002
7,TENT5C (UniProt Q5VWP2),-0.133
8,TMBIM1 (UniProt Q969X1),-0.042
9,SNRNP40 (UniProt Q96DI7),0.045
10,SPART (UniProt Q8N0X7),0.001
11,SRSF4 (UniProt Q08170),-0.283
12,SNX1 (UniProt Q13596),-0.112
13,THADA (UniProt Q6YHU6),-0.036
14,TACC2 (UniProt O95359),0.075
15,SRFBP1 (UniProt Q8NEF9),0.052
16,SYNE1 (UniProt Q8NF91),-0.14
17,STARD3 (UniProt Q14849),-0.02
18,SRCAP (UniProt Q6ZRS2),-0.069

row,Target,log2 fold change
1,THYN1 (UniProt Q9P016),0.079
2,SURF2 (UniProt Q15527),-0.015
3,TANGO6 (UniProt Q9C0B7),-0.077
4,SPCS2 (UniProt Q15005),0.062
5,STAM2 (UniProt O75886),0.035
6,SP100 isoform 4 (UniProt P23497),0.018
7,TM7SF3 (UniProt Q9NS93),0.039
8,TIMM10B (UniProt Q9Y5J6),0.484 (active)
9,TLK1 (UniProt Q9UKI8),-0.064
10,SLC30A7 (UniProt Q8NEW0),0.016
11,TAF6L (UniProt Q9Y6J9),-0.044
12,SLC35B1 isoform 2 (UniProt P78383),-0.003
13,STX7 (UniProt O15400),0.013
14,TARS2 (UniProt Q9BW92),0.03
15,SUPT5H (UniProt O00267),-0.004
16,SMIM20 isoform 2 (UniProt Q8N5G0),0.018
17,TANK (UniProt Q92844),0.236

# Compound: CNC(=O)c1ccc(Nc2ncc(C(F)(F)F)c(NCc3nccnc3N(C)S(C)(=O)=O)n2)cc1 [defactinib]
# Assay: as above
# Procedure, shortened: as §1
row,Target,log2 fold change
1,SLC44A2 isoform 2 (UniProt Q8IWA5),-0.137
2,STK38L (UniProt Q9Y2H1),-0.048
3,SLC35F6 (UniProt Q8N357),-0.043
4,SLC27A1 (UniProt Q6PCB7),0.064
5,SRSF6 (UniProt Q13247),0.032
6,TATDN2 (UniProt Q93075),0
7,TENT5C (UniProt Q5VWP2),0.071
8,TMBIM1 (UniProt Q969X1),0.043
9,SNRNP40 (UniProt Q96DI7),0.128
10,SPART (UniProt Q8N0X7),-0.109
11,SRSF4 (UniProt Q08170),0.045
12,SMDT1 (UniProt Q9H4I9),0.014
13,SNX1 (UniProt Q13596),-0.036
14,THADA (UniProt Q6YHU6),-0.079
15,SMARCB1 (UniProt Q12824),-0.158
16,TACC2 (UniProt O95359),-0.091
17,SYNE1 (UniProt Q8NF91),-0.092

row,Target,log2 fold change
1,STARD3 (UniProt Q14849),-0.035
2,SNX15 (UniProt Q9NRS6),-0.177
3,SRCAP (UniProt Q6ZRS2),-0.004
4,THYN1 (UniProt Q9P016),-0.002
5,SURF2 (UniProt Q15527),-0.056
6,SPCS2 (UniProt Q15005),-0.026
7,STAM2 (UniProt O75886),-0.095
8,SP100 isoform 4 (UniProt P23497),-0.087
9,TIMM10B (UniProt Q9Y5J6),-0.074
10,TLK1 (UniProt Q9UKI8),-0.013
11,SLC30A7 (UniProt Q8NEW0),-0.051
12,SLC35B1 isoform 2 (UniProt P78383),0.026
13,STX7 (UniProt O15400),-0.033
14,TARS2 (UniProt Q9BW92),-0.033
15,SUPT5H (UniProt O00267),-0.126
16,SMIM20 isoform 2 (UniProt Q8N5G0),-0.138
17,TANK (UniProt Q92844),0.045
